Source: PubChem BioAssay
Shown are actives, neighbours in structure and some others; about 4.1% of the full set was active somewhere.
DAX1 inh-1 = DAX1 (NR0B1) inhibitors, primary screen, cell-based, HEK293, Gal4-DAX1, luciferase luminescence; hit rate 0.99% among 340,000; inhibition, % at 6.75 µM; Nuclear receptor subfamily 0 group B member 1 (Homo sapiens), P51843; AID 504766, 2011; HEK293 Gal4-DAX1 luciferase reporter;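 active = inhibition above the mean over all tested compounds plus 3 SD, cut at about 4.2% in these data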;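 also: 0% = DAX1-transfected cells with DMSO and 100% = empty-vector control cells with DMSO; inhibition shows as a rise in luminescence from relieved DAX1 repression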
Target sequence (P51843 207-470 limits assumed): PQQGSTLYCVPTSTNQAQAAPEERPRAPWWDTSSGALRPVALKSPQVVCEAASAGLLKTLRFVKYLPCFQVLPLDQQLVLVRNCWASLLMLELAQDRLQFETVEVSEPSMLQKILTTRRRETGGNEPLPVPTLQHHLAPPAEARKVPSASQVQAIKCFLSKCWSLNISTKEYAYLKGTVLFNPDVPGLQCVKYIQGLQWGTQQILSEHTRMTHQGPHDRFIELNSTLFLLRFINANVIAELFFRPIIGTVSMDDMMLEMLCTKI
DAX1 inh-2 = DAX1 (NR0B1) inhibitors on StAR promoter, primary screen, cell-based, luminescence, SF-1 (NR5A1), full-length DAX-1; AID 652010, 2013; hit rate 1.1% among 370,000; inhibition, % at 6.8 µM; HEK293T StAR-luciferase reporter, SF-1/DAX-1 repression relief;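 active = inhibition above the mean over all tested compounds plus 3 SD, cut at about 3.6% in these data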;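 also: 0% = DAX-1 cells with DMSO and 100% = cells lacking DAX-1 with DMSO; higher inhibition means more luminescence from relief of DAX-1 repression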
PolyA inh = polyadenylation inhibitors in yeast reporter cells, primary screen, luminescence, S. cerevisiae; activity score, % at 12 µM; S. cerevisiae SKY197-pL101 polyadenylation reporter, beta-gal luminescence; efflux-impaired pdr1/pdr3 knockout yeast; score 100 = 6 SD above DMSO; hit rate 0.02% among 300,000;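 active = lowest replicate activity score at least 50, where 100 means six control SD above control mean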;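 also: yeast exposed to compound for 9 h at 30 °C; higher score means more reporter readthrough which indicates perturbed polyadenylation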
hcDAF12 agonist = H. contortus DAF-12 nuclear receptor activators, primary screen, cell-based, luminescence, HEK293, lit1-tk-luc reporter; activation, % at 6.8 µM; HEK293 hcDAF-12 lit1-tk-luc reporter; 0% DMSO, 100% Δ7-dafachronic acid; AID 652067, 2013; hit rate 1.4% among 370,000;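 active = activation above the mean of all tested compounds plus 3 SD, cut at about 5.5% in these data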;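 also: 100% = response to 3 µM Δ7-dafachronic acid high control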
hgDAF12 agonist = H. glycines DAF-12 receptor agonists, primary screen, cell-based, luminescence, HEK293, GAL4 fusion, UAS-luciferase; Nuclear hormone receptor DAF-12 (Heterodera glycines), GAL4 fusion; HEK293 GAL4-hgDAF12 UAS-luciferase reporter, agonist luminescence; normalized to butyrate control; activation, % at 6.8 µM; hit rate 1.8% among 370,000; AID 687014, 2013;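 active = activation above a cutoff set at the mean of all screened compounds plus 3 SD, cut at about 10% in these data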;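 also: 0% = DMSO wells and 100% = sodium butyrate wells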
ssDAF12 agonist = S. stercoralis DAF-12 nuclear receptor activators, primary screen, cell-based, luminescence, HEK293, GRIP1 co-expression, lit1-tk-luc. HEK293 ssDAF-12/GRIP1 lit1-tk-luc reporter; % of 3 µM dafachronic acid response. activation, % at 6.8 µM. hit rate 1% among 370,000;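 active = activation above the mean over all tested compounds plus 3 SD, cut at about 0.9% in these data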;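 also: 0% = DMSO-only wells and 100% = 3 µM delta7-dafachronic acid wells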
* marks the source's active call; other numbers are inactive results; x = no result given.

SMILES	DAX1 inh-1	DAX1 inh-2	PolyA inh	hcDAF12 agonist	hgDAF12 agonist	ssDAF12 agonist
CC[C@]12c3[nH]c4ccccc4c3CCN1C(=O)C(CC(=O)NCc1ccco1)C[C@@H]2C(=O)N1CCN(C(=O)c2ccco2)CC1 (stereo partly drawn)	5.8*	0	x	0	-2	-1
O=S(=O)(Cc1noc(-c2ccccc2Cl)n1)c1ccccn1	4.9*	1	2	2	7	1
COc1ccc(NC(=O)C2Cc3c(-c4cccc(NC(C)=O)c4)ccnc3O2)cn1 (stereo not drawn)	x	-4	x	0	4	-1
CC(=O)NC(=S)Nc1ccccc1F	6.3*	0	3	-1	-1	-1
CS(=O)(=O)c1ccc(C(=O)NC2CCCCC2)cc1	-1	0	-9	2	1	-1
CCCCOC(=O)Nc1nnc(C(C)C)s1	5.7*	2	-24	3	11*	-1
CC(C)[C@@H]1OC(=O)[C@@H]2CCCN2C(=O)[C@H](C)OC(=O)[C@H](C)[C@@H](C(C)C)NC(=O)[C@@H]2CCCN2C(=O)[C@H]([C@H](C)Cc2ccccc2)NC(=O)[C@@H]2CCCN2C(=O)[C@@H](C(C)C)N(C)C1=O	x	x	x	-2	1	-2
C[C@@H]1CN([C@H](C)CO)C(=O)CCCn2nncc2CO[C@H]1CN(C)C(=O)c1ccccc1	0	0	x	0	13*	-1
Cc1ccccc1NC(=O)[C@@H]1CC(=O)O[C@@H]1c1ccccc1	x	-1	x	-1	5	-1
COc1ccc(N2C[C@@]3(O)CC[C@@H](O)[C@@H](OC)[C@@H]3[C@@](C)(O)[C@@H]2CC=C(C)C)cc1	x	0	x	3	2	-1
Cc1cccc(NC(=O)CSc2nnc(C)c(=O)n2N)c1	0	0	16	-2	3	-2
COc1ccc(Br)cc1S(=O)(=O)NCCN1CCOCC1	4.5*	1	0	-1	4	-1
CC(=O)Nc1ccc(-c2ccc3nnc(C)n3n2)cc1	5.1*	0	-14	1	-3	-2
O=C(Nc1c(-c2ccccc2)nc2ncccn12)c1ccccc1	x	-1	x	4	-2	-1
CSCCC(N=C(NS(=O)(=O)c1ccc(C)cc1)c1ccccc1)C(=O)O (stereo not drawn)	4.3*	0	0	2	4	-2
O=C1C=C(C2OC(CO)C(O)C2O)C(=O)N1 (stereo not drawn)	5.9*	1	x	-1	-1	-1
Cc1cc(NS(=O)(=O)c2ccc(NS(=O)(=O)c3ccc(CC(C)C)cc3)cc2)nc(C)n1	5.8*	0	0	-1	-1	-1
O=C1CN(c2ccccc2)C(=S)N1C(=O)c1ccccc1	5.8*	2	-14	5.7*	11*	1
c1ccc(N2CCN(c3ccccc3)C2c2cccs2)cc1	7.7*	0	1	1	7	-2
CC(=O)COC(=O)C1CCN(S(=O)(=O)c2cc([N+](=O)[O-])ccc2Cl)CC1	4.3*	0	18	1	0	-1
Cn1ccc(NC(=O)c2ccc(Cl)cc2Cl)n1	1	3.9*	x	-1	7	-1
CN1CCSc2ccc(C(=O)NCc3cccc(F)c3)cc21	1	-1	9	-1	3	-2
Cc1ccc2nc(NC(=O)COC(=O)c3ccco3)sc2c1	1	2	17	5.8*	9	0
O=C(O)C(CO)N=Cc1c(O)c2ccccc2oc1=O (stereo not drawn)	1	0	18	-1	-1	-1
COc1ccc(C2CC(c3ccc(Cl)cc3Cl)n3nc(N)nc3N2)cc1 (stereo not drawn)	5.2*	0	13	-2	-1	-1
CC(OC(=O)/C=C/c1cccc(F)c1)C(=O)NC1CCCCC1C (stereo not drawn)	0	-1	1	0	-2	-1
